# ± gives the standard deviation.
# T1: HaloTag-ATRX ADD domain (163-292)
# T1 chain: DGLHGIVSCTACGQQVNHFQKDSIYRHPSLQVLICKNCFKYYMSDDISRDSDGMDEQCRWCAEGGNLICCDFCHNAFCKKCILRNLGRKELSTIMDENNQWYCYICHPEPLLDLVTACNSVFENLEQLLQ
# How the values were obtained:
# Assay in all cases: peptide microarray binding signal (635 nm), min-max normalized on array (fraction of array maximum); higher = stronger binding
# Details in all cases: peptide region: H3 11-23
# [1] = molecular target: T1, HaloTag-ATRX ADD domain (163-292)
# In short: (§1)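 Triplicate spots of histone 13-mer peptide–cellulose conjugates with a Cy3 tracer were printed on nitrocellulose and probed for 1 h at 4°C with biotin-labelled HaloTag reader fusions (10 nM to 1 μM) plus streptavidin-Alexa Fluor 647 or rabbit histone antibodies (1:10,000 to 1:2,000) plus anti-rabbit Alexa 647. An Axon GenePix 4000B read the 635 nm channel. Binding signal is the spot-triplicate mean intensity after min-max scaling within each library.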
# [2] = molecular target: HaloTag-ING2 PHD (mouse Ing2 200-280)
# In short: as §1
# [3] = molecular target: anti-H3K4me3 antibody ab8580
# In short: as §1
# [4] = molecular target: anti-H3K9me3 antibody ab8898
# In short: as §1
# [5] = peptide modifications: H3K14me3 H3K18me1, binder concentration: 1:2,000 dilution
# [6] = peptide modifications: H3K14me3 H3K18me1, binder concentration: 1:10,000 dilution
# [7] = peptide modifications: H3K14me2 H3R17me2s, binder concentration: 1:2,000 dilution
# [8] = peptide modifications: H3K14me2 H3R17me2s, binder concentration: 1:10,000 dilution
# [9] = peptide modifications: H3K14me3 H3R17me2s, binder concentration: 1:2,000 dilution
# [10] = peptide modifications: H3K14me3 H3R17me2s, binder concentration: 1:10,000 dilution
# [11] = peptide modifications: H3R17cit H3K18ac, binder concentration: 1:2,000 dilution
# [12] = peptide modifications: H3R17cit H3K18ac, binder concentration: 1:10,000 dilution
# [13] = peptide modifications: H3K14me2 H3R17me1, binder concentration: 1:2,000 dilution
# [14] = peptide modifications: H3K14me2 H3R17me1, binder concentration: 1:10,000 dilution
# [15] = peptide modifications: H3K18me2, binder concentration: 1:2,000 dilution
# [16] = peptide modifications: H3K18me2, binder concentration: 1:10,000 dilution
# [17] = peptide modifications: H3K14me3, binder concentration: 1:2,000 dilution
# [18] = peptide modifications: H3K14me3, binder concentration: 1:10,000 dilution
# [19] = peptide modifications: H3K14me2 H3R17cit, binder concentration: 1:2,000 dilution
# [20] = peptide modifications: H3K14me2 H3R17cit, binder concentration: 1:10,000 dilution
# [21] = peptide modifications: H3K18ac, binder concentration: 1:2,000 dilution
# [22] = peptide modifications: H3K18ac, binder concentration: 1:10,000 dilution
# [23] = peptide modifications: H3K14me2 H3R17me2a, binder concentration: 1:2,000 dilution
# [24] = peptide modifications: H3K14me2 H3R17me2a, binder concentration: 1:10,000 dilution
binder,measurement,setting,value
TGGKAPRKQLATK [H3 11-23 T G G Kme3 A P R Kme Q L A T K],peptide microarray binding signal,"[1]; peptide modifications: H3K14me3 H3K18me1, binder concentration: 50 nM",0.00624 ± 0.00027
same,peptide microarray binding signal,"[1]; peptide modifications: H3K14me3 H3K18me1, binder concentration: 500 nM",0.0127 ± 0.00063
same,peptide microarray binding signal,"[2]; peptide modifications: H3K14me3 H3K18me1, binder concentration: 10 nM",0.0189 ± 0.00082
same,peptide microarray binding signal,"[2]; peptide modifications: H3K14me3 H3K18me1, binder concentration: 100 nM",0.0235 ± 0.0053
same,peptide microarray binding signal,[3]; [5],0.0496 ± 0.0091
same,peptide microarray binding signal,[3]; [6],0.0252 ± 0.0028
same,peptide microarray binding signal,[4]; [5],0.0621 ± 0.0077
same,peptide microarray binding signal,[4]; [6],0.0203 ± 0.0028
TGGKAPRKQLATK [H3 11-23 T G G Kme2 A P Rme2s K Q L A T K],peptide microarray binding signal,"[1]; peptide modifications: H3K14me2 H3R17me2s, binder concentration: 50 nM",0.00489 ± 0.00015
same,peptide microarray binding signal,"[1]; peptide modifications: H3K14me2 H3R17me2s, binder concentration: 500 nM",0.0177 ± 0.0016
same,peptide microarray binding signal,"[2]; peptide modifications: H3K14me2 H3R17me2s, binder concentration: 10 nM",0.0129 ± 0.0031
same,peptide microarray binding signal,"[2]; peptide modifications: H3K14me2 H3R17me2s, binder concentration: 100 nM",0.00964 ± 0.0051
same,peptide microarray binding signal,[3]; [7],0.00034 ± 1e-05
same,peptide microarray binding signal,[3]; [8],0.0123 ± 0.0055
same,peptide microarray binding signal,[4]; [7],0.00669 ± 0.0021
same,peptide microarray binding signal,[4]; [8],0.00726 ± 0.0002
TGGKAPRKQLATK [H3 11-23 T G G Kme3 A P Rme2s K Q L A T K],peptide microarray binding signal,"[1]; peptide modifications: H3K14me3 H3R17me2s, binder concentration: 50 nM",0.0074 ± 0.0004
same,peptide microarray binding signal,"[1]; peptide modifications: H3K14me3 H3R17me2s, binder concentration: 500 nM",0.0114 ± 0.00062
same,peptide microarray binding signal,"[2]; peptide modifications: H3K14me3 H3R17me2s, binder concentration: 10 nM",0.0227 ± 0.00044
same,peptide microarray binding signal,"[2]; peptide modifications: H3K14me3 H3R17me2s, binder concentration: 100 nM",0.0342 ± 0.0024
same,peptide microarray binding signal,[3]; [9],0.0208 ± 0.0037
same,peptide microarray binding signal,[3]; [10],0.0151 ± 0.00082
same,peptide microarray binding signal,[4]; [9],0.021 ± 0.0014
same,peptide microarray binding signal,[4]; [10],0.0116 ± 0.00028
TGGKAPRKQLATK [H3 11-23 T G G K A P Rcit Kac Q L A T K],peptide microarray binding signal,"[1]; peptide modifications: H3R17cit H3K18ac, binder concentration: 50 nM",0.00473 ± 9.3e-05
same,peptide microarray binding signal,"[1]; peptide modifications: H3R17cit H3K18ac, binder concentration: 500 nM",0.0124 ± 0.00036
same,peptide microarray binding signal,"[2]; peptide modifications: H3R17cit H3K18ac, binder concentration: 10 nM",0.00364
same,peptide microarray binding signal,"[2]; peptide modifications: H3R17cit H3K18ac, binder concentration: 100 nM",0.0114 ± 0.0017
same,peptide microarray binding signal,[3]; [11],0.003 ± 0.00042
same,peptide microarray binding signal,[3]; [12],0.0028 ± 0.00011
same,peptide microarray binding signal,[4]; [11],0.000634 ± 2.6e-05
same,peptide microarray binding signal,[4]; [12],0.000865 ± 2.4e-05
TGGKAPRKQLATK [H3 11-23 T G G Kme2 A P Rme K Q L A T K],peptide microarray binding signal,"[1]; peptide modifications: H3K14me2 H3R17me1, binder concentration: 50 nM",0.00417 ± 0.00015
same,peptide microarray binding signal,"[1]; peptide modifications: H3K14me2 H3R17me1, binder concentration: 500 nM",0.0101 ± 0.00014
same,peptide microarray binding signal,"[2]; peptide modifications: H3K14me2 H3R17me1, binder concentration: 10 nM",0.00483 ± 0.00017
same,peptide microarray binding signal,"[2]; peptide modifications: H3K14me2 H3R17me1, binder concentration: 100 nM",0.00843 ± 0.0018
same,peptide microarray binding signal,[3]; [13],0.00376 ± 0.0005
same,peptide microarray binding signal,[3]; [14],0.00211 ± 8.9e-05
same,peptide microarray binding signal,[4]; [13],0.00378 ± 0.00014
same,peptide microarray binding signal,[4]; [14],0.00288 ± 8.6e-05
TGGKAPRKQLATK [H3 11-23 T G G K A P R Kme2 Q L A T K],peptide microarray binding signal,"[1]; peptide modifications: H3K18me2, binder concentration: 50 nM",0.00558 ± 0.00014
same,peptide microarray binding signal,"[1]; peptide modifications: H3K18me2, binder concentration: 500 nM",0.0142 ± 0.0013
same,peptide microarray binding signal,"[2]; peptide modifications: H3K18me2, binder concentration: 10 nM",0.004595 ± 2.3e-05
same,peptide microarray binding signal,"[2]; peptide modifications: H3K18me2, binder concentration: 100 nM",0.0225 ± 0.0074
same,peptide microarray binding signal,[3]; [15],0.00421 ± 0.00019
same,peptide microarray binding signal,[3]; [16],0.001541 ± 1.5e-05
same,peptide microarray binding signal,[4]; [15],0.00397 ± 0.00076
same,peptide microarray binding signal,[4]; [16],0.00231 ± 4.2e-05
TGGKAPRKQLATK [H3 11-23 T G G Kme3 A P R K Q L A T K],peptide microarray binding signal,"[1]; peptide modifications: H3K14me3, binder concentration: 50 nM",0.00567 ± 0.0004
same,peptide microarray binding signal,"[1]; peptide modifications: H3K14me3, binder concentration: 500 nM",0.017 ± 0.0053
same,peptide microarray binding signal,"[2]; peptide modifications: H3K14me3, binder concentration: 10 nM",0.0115 ± 0.0029
same,peptide microarray binding signal,"[2]; peptide modifications: H3K14me3, binder concentration: 100 nM",0.0106 ± 0.0035
same,peptide microarray binding signal,[3]; [17],0.0134 ± 0.0088
same,peptide microarray binding signal,[3]; [18],0.0221 ± 0.0092
same,peptide microarray binding signal,[4]; [17],0.062 ± 0.022
same,peptide microarray binding signal,[4]; [18],0.0336 ± 0.0081
TGGKAPRKQLATK [H3 11-23 T G G Kme2 A P Rcit K Q L A T K],peptide microarray binding signal,"[1]; peptide modifications: H3K14me2 H3R17cit, binder concentration: 50 nM",0.00455 ± 0.00063
same,peptide microarray binding signal,"[1]; peptide modifications: H3K14me2 H3R17cit, binder concentration: 500 nM",0.0129 ± 0.0034
same,peptide microarray binding signal,"[2]; peptide modifications: H3K14me2 H3R17cit, binder concentration: 10 nM",0.0106 ± 0.0018
same,peptide microarray binding signal,"[2]; peptide modifications: H3K14me2 H3R17cit, binder concentration: 100 nM",0.0185 ± 0.002
same,peptide microarray binding signal,[3]; [19],0.00051 ± 4e-05
same,peptide microarray binding signal,[3]; [20],0.0016 ± 4.6e-05
same,peptide microarray binding signal,[4]; [19],0.00488 ± 0.0014
same,peptide microarray binding signal,[4]; [20],0.00398 ± 0.00058
TGGKAPRKQLATK [H3 11-23 T G G K A P R Kac Q L A T K],peptide microarray binding signal,"[1]; peptide modifications: H3K18ac, binder concentration: 50 nM",0.00715 ± 0.00076
same,peptide microarray binding signal,"[1]; peptide modifications: H3K18ac, binder concentration: 500 nM",0.023 ± 0.014
same,peptide microarray binding signal,"[2]; peptide modifications: H3K18ac, binder concentration: 10 nM",0.0127 ± 0.0019
same,peptide microarray binding signal,"[2]; peptide modifications: H3K18ac, binder concentration: 100 nM",0.0351 ± 0.016
same,peptide microarray binding signal,[3]; [21],0.00259 ± 0.002
same,peptide microarray binding signal,[3]; [22],0.00462 ± 0.00058
same,peptide microarray binding signal,[4]; [21],0.00184 ± 8.2e-05
same,peptide microarray binding signal,[4]; [22],0.00173 ± 8.8e-05
TGGKAPRKQLATK [H3 11-23 T G G Kme2 A P Rme2a K Q L A T K],peptide microarray binding signal,"[1]; peptide modifications: H3K14me2 H3R17me2a, binder concentration: 50 nM",0.00561 ± 0.00083
same,peptide microarray binding signal,"[1]; peptide modifications: H3K14me2 H3R17me2a, binder concentration: 500 nM",0.00867 ± 0.00039
same,peptide microarray binding signal,"[2]; peptide modifications: H3K14me2 H3R17me2a, binder concentration: 10 nM",0.00686 ± 0.00028
same,peptide microarray binding signal,"[2]; peptide modifications: H3K14me2 H3R17me2a, binder concentration: 100 nM",0.00893 ± 0.00059
same,peptide microarray binding signal,[3]; [23],0.00351 ± 0.00056
same,peptide microarray binding signal,[3]; [24],0.00434 ± 0.00045
same,peptide microarray binding signal,[4]; [23],0.00379 ± 0.00076
same,peptide microarray binding signal,[4]; [24],0.00306 ± 0.00024

# From the supplement of paper PMC4022240
